# Compound activity deposited in PubChem BioAssay by Emory University Molecular Libraries Screening Center.
# Measles inh: inhibitors of measles virus growth in cells, primary screen, measles RdRp inhibitor project, cell-based, single point, HTS | infected Vero cells, GFP fluorescence, 64 h; hits give low values | z-score (test concentration not listed) | 0.1% of 33,000 active | AID 745, 2007; in the data active means z-score below about -3
# * hit, by the source's call. This excerpt belongs to a sample that is enriched for hits.
SMILES,Measles inh
Cc1ccc(Nc2cc(C)nc(-c3ccccc3)n2)cc1,-3.66*
COc1ccc(C2CC(c3c(-c4ccccc4)c4cc(Cl)ccc4[nH]c3=O)=NN2C(=O)CCC(=O)O)cc1 (stereo unspecified),-0.07
O=[N+]([O-])c1ccc(N2CCN(S(=O)(=O)Cc3ccccc3)CC2)cc1NCCc1ccccc1,-0.56
COc1cc(C(=O)N2CCc3ccccc32)c([N+](=O)[O-])cc1OC,0.48
CCOc1cc2c(cc1OCC)C1C(C(=O)NCc3cccc(OC)c3)c3ccccc3C(=O)N1CC2 (stereo unspecified),0.41
O=c1c2c3c(sc2n2c(=S)[nH]nc2n1Cc1ccccc1)CCC3,-0.75
CC(Oc1ccc(F)cc1)C(=O)Nc1sc2c(c1C(N)=O)CCC2 (stereo unspecified),0.13
Nc1ccccc1N1CCCCC1,0.12
CCOC(=O)c1c(NC(=O)c2ccc(Cl)c([N+](=O)[O-])c2)sc(C(=O)Nc2ccccc2F)c1C,0.68
O=C(CN(c1cc(C(F)(F)F)ccc1Cl)S(=O)(=O)c1ccccc1)NCC1CCCO1 (stereo unspecified),-0.61
COc1ccc(Cl)cc1NS(=O)(=O)c1cnc[nH]1,0.18
COc1ccc(Nc2ncnc3c2cnn3-c2ccccc2)c(OC)c1,-3.32*
O=C(C1c2ccccc2Oc2ccccc21)N1CCN=C1SCc1ccccc1F,0.69
CCCCN(C)C(=O)c1ccc(CNS(=O)(=O)c2ccc(Cl)cc2)cc1,0.05
Cn1c(C(=O)O)cc2c(=O)oc3ccccc3c21,1.14
Cc1ccc(Cl)cc1NC(=O)c1cc(-c2cccs2)nc2ccccc12,-3.01*
COc1cccc(C(=O)Nc2ccc(S(=O)(=O)Nc3nc(C)cc(C)n3)cc2)c1,0.58
CC(C)c1ccc(NC(=O)c2cc(-c3cccs3)nc3ccccc23)cc1,-0.09
Cc1cc(-c2ccccc2)nc(Nc2nc(C)c3cc(C)c(C)cc3n2)n1,-0.05
CCOc1nn(-c2nc(-c3ccco3)cc(C(F)(F)F)n2)cc1[N+](=O)[O-],0.1
CC(C)CCNC(=O)CSc1nc2ccsc2c(=O)n1Cc1ccc2c(c1)OCO2,-0.28
C=CCOc1ccc(C2Nc3ccccc3S(=O)(=O)N2Cc2ccccc2)cc1OC (stereo unspecified),1.4
CCOc1cc(C(NC(=O)CC)c2cc([N+](=O)[O-])c3cccnc3c2O)ccc1O (stereo unspecified),-0.83
O=C(Nc1cccnc1)c1cc(-c2cccs2)nc2ccccc12,0.73
Cc1ccc(CNC(=O)CSc2nc3ccsc3c(=O)n2Cc2ccccc2F)cc1,-3.87*
SMILES,Measles inh
CC1(C)C(=O)N(Cc2ccccc2)c2ccccc2N1C(=O)c1ccc(Br)cc1,-4*
COc1ccc(Nc2nc(-c3ccc(C)cc3)nc3ccccc23)cc1OC,-1.94
CCOC(=O)c1cnc2cc(-c3cccc(Br)c3)nn2c1C,2.81
CCN(CCNS(=O)(=O)c1cc(Br)cc2c1N(C(C)=O)CC2)c1ccccc1,0.44
COc1cccc(C2C(C(=O)OC3CCCCC3)=C(C)NC3=C2C(=O)CC(c2ccccc2)C3)c1OC (stereo unspecified),-0.92
O=C(Cc1ccccc1)Oc1ccc(N2C(=O)C3C4CCC(C4)C3C2=O)cc1 (stereo unspecified),-6.38*
COc1cc(-c2nc(Nc3ccc(C)cc3)c3ccccc3n2)cc(OC)c1OC,-0.38
COc1ccc(OC(=O)c2ccc(N3C(=O)C4C5CCC(C5)C4C3=O)cc2)cc1 (stereo unspecified),0.48
CCCCCC(=O)N1c2ccccc2NC2=C(C(=O)CC(c3ccc(F)cc3)C2)C1c1cccs1 (stereo unspecified),-0.61
COC(=O)C1=C(C)NC2=C(C(=O)CCC2)C1c1cc(OC)c(OC)cc1OC (stereo unspecified),0.17
CC1CCC(C(=O)NC(C(=O)Nc2ccc(C(C)C)cc2)C(C)C)CC1 (stereo unspecified),-0.83
CC(=O)NC(c1ccccc1)c1cc(Cl)c2cccnc2c1O (stereo unspecified),-0.77
O=S(=O)(Nc1ccc(Cl)cc1)c1cnc[nH]1,-3.51*
O=c1oc2ccc(Cl)cc2cc1-c1nnc(Nc2ccccc2F)s1,0.65
O=C(COC(=O)c1ccc2c(c1)C(=O)N(c1ccccc1Cl)C2=O)c1cccc([N+](=O)[O-])c1,0.75
C=CCn1cc(C(=O)NCCC2=CCCCC2)c(=O)c2cc(S(=O)(=O)N3CCCCCC3)ccc21,1.5
CCC1CCCCN1C(=O)CSc1nc2c([nH]c3ccccc32)c(=O)n1-c1ccccc1 (stereo unspecified),1.65
CCCCCCSc1nnc2c(n1)OC(c1cccnc1)Nc1ccccc1-2 (stereo unspecified),0.21
Cc1ccc(NC(=O)C2C3NC(=S)NC2(C)Oc2ccccc23)c(C)c1 (stereo unspecified),-0.17
CCOc1cccc2c1OC1(C)NC(=S)NC2C1C(=O)Nc1ccc(C)cc1C (stereo unspecified),0.33
CCCCN(CCCC)S(=O)(=O)c1cc(Br)cc2c1N(C(C)=O)CC2,-0.06
O=C(C1CCCN1S(=O)(=O)c1cccs1)N1CCN(c2ccccc2)CC1 (stereo unspecified),-0.32
O=C(C1CCN(S(=O)(=O)c2cccnc2)CC1)N1CCCCCC1,1.55
O=C(CCC(=O)OCC(=O)c1ccc(Br)cc1)Nc1ccccc1Cl,0.58
Cc1cc(C)cc(Nc2ncnc3c2cnn3-c2ccccc2)c1,-0.32
SMILES,Measles inh
CCOC(=O)C1=C(C)Nc2nc3ccccc3n2C1c1ccc([N+](=O)[O-])cc1 (stereo unspecified),0.13
COc1ccc(NC(=O)c2ccc(NS(=O)(=O)c3c(C)noc3C)cc2)cc1OC,0.34
COc1ccc([N+](=O)[O-])cc1NC(=O)c1cccc(C(=O)Nc2cc([N+](=O)[O-])ccc2OC)c1,-0.38
c1ccc(CCN2CCN(c3ncnc4sc5c(c34)CCCC5)CC2)cc1,-0.76
COc1cc(C(=O)NCc2ccccn2)c([N+](=O)[O-])cc1OC,-0.19
CCc1c(-c2ccccc2)n(-c2cccc(C(F)(F)F)c2)c2nc3c(c(=O)n(C)c(=O)n3C)n12,0.39
O=C(Nc1ccc(Cl)c([N+](=O)[O-])c1)c1cccnc1,-0.34
Cc1ccc(C(=O)CC2(O)C(=O)N(Cc3ccccc3)c3ccccc32)cc1 (stereo unspecified),-0.1
O=C(OCc1ccccc1)c1cccc(N2C(=O)C3C4CCC(C4)C3C2=O)c1 (stereo unspecified),0.3
COc1ccccc1-c1nnc(-c2cc3ccccc3cc2OC)o1,-2.35
CCCn1c(NCC)nc2c1c(=O)n(C)c(=O)n2C,0.42
Cc1ccc(NC(=O)C2C3NC(=S)NC2(C)Oc2ccc(Br)cc23)c(C)c1 (stereo unspecified),-3.26*
CN(C)S(=O)(=O)c1ccc(C(=O)Nc2nnc(-c3ccccc3Cl)s2)cc1,-0.02
CCN(C(=O)c1cc2c(=O)n3cccc(C)c3nc2s1)c1ccccc1,0.41
O=C1CSC(c2cc3c(cc2[N+](=O)[O-])OCO3)N1c1ccc(Oc2ccc(Cl)cc2)cc1 (stereo unspecified),-0.27
CCc1ccc(S(=O)(=O)N=C2C=C(NS(=O)(=O)c3ccccc3)C(=O)c3ccccc32)cc1,-1.17
CN(C)c1ccc(C2Nc3ccccc3-c3nnc(SCc4ccccc4)nc3O2)cc1 (stereo unspecified),0.68
COc1ccc(NC(=O)C2=C(C)NC3=C(C(=O)CC(c4ccc(OC)c(OC)c4)C3)C2c2ccc(C(C)C)cc2)cc1 (stereo unspecified),-0.36
